# Experimental data: PubChem BioAssay (Tox21)
# Several values for one entry are separate records, joined by “and”; a condition that tells them apart may be missing. Identical values can stand only once. Records with an inconclusive call do not appear. A call without a number means that no potency is given here. Some structures have more than one record in an assay (separate samples or runs), and their calls can disagree. Activity calls are given as the source filed them. Unless noted, the call rests on the fitted dose curve; in most records, active means well fitted curve in the direction sought with a large enough effect in the repeat runs; inconclusive means weak or mixed curves; inactive means no such curve, though single readings can be large; an effect the other way counts as inactive or inconclusive.
# How the values were obtained:
# [1] = qHTS assay to identify small molecule agonists of the androgen receptor (AR) signaling pathway in the presence of an antagonist - cell viability counter screen (AID 1259379); further: nearly all actives have a fitted effect of over 25% in size; further: potency means the concentration at half of the fitted maximal effect
# Method in brief: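 Cells: MDA-kb2 (MMTV-luc, AR and GR elements), 3,000/well, 5 hr settle. Added: nilutamide 3.0uM final, then compounds (15 conc.). Incubation: 16 hr, 37C, no CO2. Read-out: CellTiter-Fluor, 1 hr, fluorescence.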
# [2] = qHTS assay to identify small molecule agonists of the estrogen receptor beta (ER-beta) signaling pathway - cell viability counter screen (AID 1259380); further: nearly all actives have a fitted effect of over 30% in size; further: potency means the concentration at half of the fitted maximal effect
# Method in brief: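 HEK293T ER-beta-UAS-bla; 2% CS-FBS; 6 hr pre-plate, 16 hr cpd at 37C/5% CO2; LiveBLAzer read first, then CellTiter-Glo 30 min RT, luminescence.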
# [3] = target: Androgen receptor (Homo sapiens) (UniProt P10275); assay: qHTS assay to identify small molecule agonists of the androgen receptor (AR) signaling pathway in the presence of an antagonist (AID 1259381; calls by dose curve; further: nearly all actives have a fitted effect of over 15% in size; further: potency means the concentration at half of the fitted maximal effect)
# Chain of Androgen receptor (Homo sapiens) (P10275 whole entry, looked up): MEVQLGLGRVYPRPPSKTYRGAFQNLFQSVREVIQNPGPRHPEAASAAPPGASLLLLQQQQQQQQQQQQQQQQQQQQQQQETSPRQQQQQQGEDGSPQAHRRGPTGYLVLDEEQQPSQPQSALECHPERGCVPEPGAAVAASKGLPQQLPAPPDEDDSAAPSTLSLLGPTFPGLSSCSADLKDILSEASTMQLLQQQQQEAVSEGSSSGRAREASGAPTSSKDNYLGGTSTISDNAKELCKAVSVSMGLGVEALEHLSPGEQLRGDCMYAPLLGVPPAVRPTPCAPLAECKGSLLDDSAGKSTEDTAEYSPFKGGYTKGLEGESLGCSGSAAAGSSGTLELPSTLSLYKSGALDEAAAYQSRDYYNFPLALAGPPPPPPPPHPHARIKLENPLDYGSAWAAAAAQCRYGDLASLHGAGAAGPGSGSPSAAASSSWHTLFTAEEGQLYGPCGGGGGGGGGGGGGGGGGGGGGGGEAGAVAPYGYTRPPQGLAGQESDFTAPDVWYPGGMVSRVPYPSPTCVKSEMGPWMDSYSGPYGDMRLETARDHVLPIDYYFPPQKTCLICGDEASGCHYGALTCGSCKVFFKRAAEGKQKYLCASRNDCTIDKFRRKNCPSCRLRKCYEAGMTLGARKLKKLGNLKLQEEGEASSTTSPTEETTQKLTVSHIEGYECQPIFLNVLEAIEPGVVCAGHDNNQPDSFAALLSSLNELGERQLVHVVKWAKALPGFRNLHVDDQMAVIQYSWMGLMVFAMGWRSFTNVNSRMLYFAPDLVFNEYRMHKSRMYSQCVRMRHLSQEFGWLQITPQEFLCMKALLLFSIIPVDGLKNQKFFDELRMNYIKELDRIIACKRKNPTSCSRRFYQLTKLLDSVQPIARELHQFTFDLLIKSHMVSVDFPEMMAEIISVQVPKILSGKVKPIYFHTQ
# Method in brief: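 MDA-kb2 cells, 3,000/well, rested 5hr at 37C/0% CO2 → nilutamide 3.0uM final or buffer → compounds, 15 conc. → 16hr at 37C → ONE-Glo, 30min RT → luminescence.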
# [4] = qHTS assay to identify small molecule antagonists of the estrogen receptor beta (ER-beta) signaling pathway - cell viability counter screen (AID 1259382); further: nearly all actives have a fitted effect of over 55% in size; further: potency means the concentration at half of the fitted maximal effect
# Method in brief: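 Cells: ER-beta-UAS-bla HEK293T, 2,000/well, 2% CS-FBS, 6 hr settle. Cpd + E2 (1nM final), 16 hr, 37C/5% CO2. Bla FRET substrate 2 hr RT, then CellTiter-Glo 30 min RT, luminescence.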
# [5] = target: Estrogen receptor (Homo sapiens) (UniProt P03372); assay: qHTS assay to identify small molecule agonists of the estrogen receptor alpha (ER-alpha) signaling pathway in the presence of an antagonist (AID 1259383; calls by dose curve; further: nearly all actives have a fitted effect of over 15% in size; further: potency means the concentration at half of the fitted maximal effect; on activation: top concentration of the series differs between compounds)
# Chain of Estrogen receptor (Homo sapiens) (P03372 whole entry, looked up): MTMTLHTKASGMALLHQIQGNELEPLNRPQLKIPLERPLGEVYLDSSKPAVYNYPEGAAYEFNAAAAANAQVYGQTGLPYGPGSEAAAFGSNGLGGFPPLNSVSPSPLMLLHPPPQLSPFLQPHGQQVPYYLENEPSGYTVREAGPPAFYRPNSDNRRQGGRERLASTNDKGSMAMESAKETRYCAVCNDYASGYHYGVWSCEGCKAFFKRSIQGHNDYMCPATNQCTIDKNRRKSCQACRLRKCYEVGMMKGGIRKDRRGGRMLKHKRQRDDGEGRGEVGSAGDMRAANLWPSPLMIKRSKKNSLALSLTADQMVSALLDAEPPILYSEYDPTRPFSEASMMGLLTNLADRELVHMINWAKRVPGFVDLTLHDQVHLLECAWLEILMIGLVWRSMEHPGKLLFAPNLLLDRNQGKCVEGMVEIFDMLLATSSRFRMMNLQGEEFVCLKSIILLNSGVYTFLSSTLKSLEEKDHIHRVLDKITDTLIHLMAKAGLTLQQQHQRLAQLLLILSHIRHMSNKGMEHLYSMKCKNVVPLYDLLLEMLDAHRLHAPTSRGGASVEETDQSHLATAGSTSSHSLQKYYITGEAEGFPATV
# Method in brief: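 VM7Luc4E2, endog. ER-alpha + 4×ERE-luc; charcoal-stripped FBS, phenol red-free, 5 d; 24hr plating; +10.0nM ICI-182,780 (final); cpds 15 conc, 22hr, 37C/5% CO2; ONE-Glo luminescence.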
# [6] = qHTS assay to identify small molecule agonists or antagonists of the thyroid stimulating hormone receptor (TSHR) signaling pathway - wild type cell line counter screen (AID 1259384; calls by dose curve)
# Method in brief: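 Wild-type Hek293 cells, 800/well, 18 h at 37C, then compound with Ro20-1724 for 30 min RT. cAMP by HTRF (cAMP-d2/anti-cAMP cryptate), 1 h RT, fluorescence read. 15 concentrations, triplicates.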
# [7] = target: Thyrotropin receptor (Homo sapiens) (UniProt P16473); assay: qHTS assay to identify small molecule antagonists of the thyroid stimulating hormone receptor (TSHR) signaling pathway (AID 1259385; calls by dose curve; further: nearly all actives have a fitted effect of over 20% in size)
# Chain of Thyrotropin receptor (Homo sapiens) (P16473 whole entry, looked up): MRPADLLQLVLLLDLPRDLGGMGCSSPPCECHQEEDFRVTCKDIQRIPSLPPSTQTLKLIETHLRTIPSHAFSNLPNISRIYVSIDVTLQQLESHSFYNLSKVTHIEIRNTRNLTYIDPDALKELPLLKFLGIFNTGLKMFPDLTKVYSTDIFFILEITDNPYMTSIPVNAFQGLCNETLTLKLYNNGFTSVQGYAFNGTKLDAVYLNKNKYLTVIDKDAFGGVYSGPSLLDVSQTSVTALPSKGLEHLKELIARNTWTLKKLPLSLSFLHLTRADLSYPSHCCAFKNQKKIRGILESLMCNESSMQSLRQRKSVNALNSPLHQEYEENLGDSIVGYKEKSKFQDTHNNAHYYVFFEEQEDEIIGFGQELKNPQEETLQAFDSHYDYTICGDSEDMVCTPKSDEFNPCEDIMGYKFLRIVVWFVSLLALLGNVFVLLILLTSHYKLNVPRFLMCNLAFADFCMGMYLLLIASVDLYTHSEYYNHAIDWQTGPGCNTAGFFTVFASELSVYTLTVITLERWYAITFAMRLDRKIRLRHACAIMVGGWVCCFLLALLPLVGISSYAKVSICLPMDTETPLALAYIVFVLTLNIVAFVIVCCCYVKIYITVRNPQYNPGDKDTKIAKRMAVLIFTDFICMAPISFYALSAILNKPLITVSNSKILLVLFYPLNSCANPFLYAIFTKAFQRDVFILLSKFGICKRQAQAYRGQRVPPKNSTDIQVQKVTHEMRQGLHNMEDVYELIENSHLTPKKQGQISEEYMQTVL
# Method in brief: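 TSHR-HEK293 cells (800/well) plated 18 h, then compounds with Ro20-1724 and TSH at 1.5 ng/mL final, 30 min at room temperature. cAMP quantified by HTRF (cAMP-d2/anti-cAMP-cryptate, 1 h); 15 concentrations in triplicate.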
# [8] = qHTS assay to identify small molecule agonists of the estrogen receptor alpha (ER-alpha) signaling pathway in the presence of an antagonist - cell viability counter screen (AID 1259386);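 further: cells exposed to compounds for 22 h at 37 °C before the viability read; nearly all actives have a fitted effect of over 30% in size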; further: potency means the concentration at half of the fitted maximal effect
# Method in brief: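 VM7Luc4E2, stripped-serum pre-culture 5 d; 24hr plating; +ICI-182,780 10.0nM final; cpds 15 conc, 22hr, 37C/5% CO2; CellTiter-Fluor added at 21hr, fluorescence 1hr later.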
# [9] = target: Progesterone receptor (Homo sapiens) (UniProt P06401); assay: qHTS assay to identify small molecule agonists of the progesterone receptor (PR) signaling pathway (AID 1346784; calls by dose curve; further: nearly all actives have a fitted effect of over 30% in size)
# Chain of Progesterone receptor (Homo sapiens) (P06401 whole entry, looked up): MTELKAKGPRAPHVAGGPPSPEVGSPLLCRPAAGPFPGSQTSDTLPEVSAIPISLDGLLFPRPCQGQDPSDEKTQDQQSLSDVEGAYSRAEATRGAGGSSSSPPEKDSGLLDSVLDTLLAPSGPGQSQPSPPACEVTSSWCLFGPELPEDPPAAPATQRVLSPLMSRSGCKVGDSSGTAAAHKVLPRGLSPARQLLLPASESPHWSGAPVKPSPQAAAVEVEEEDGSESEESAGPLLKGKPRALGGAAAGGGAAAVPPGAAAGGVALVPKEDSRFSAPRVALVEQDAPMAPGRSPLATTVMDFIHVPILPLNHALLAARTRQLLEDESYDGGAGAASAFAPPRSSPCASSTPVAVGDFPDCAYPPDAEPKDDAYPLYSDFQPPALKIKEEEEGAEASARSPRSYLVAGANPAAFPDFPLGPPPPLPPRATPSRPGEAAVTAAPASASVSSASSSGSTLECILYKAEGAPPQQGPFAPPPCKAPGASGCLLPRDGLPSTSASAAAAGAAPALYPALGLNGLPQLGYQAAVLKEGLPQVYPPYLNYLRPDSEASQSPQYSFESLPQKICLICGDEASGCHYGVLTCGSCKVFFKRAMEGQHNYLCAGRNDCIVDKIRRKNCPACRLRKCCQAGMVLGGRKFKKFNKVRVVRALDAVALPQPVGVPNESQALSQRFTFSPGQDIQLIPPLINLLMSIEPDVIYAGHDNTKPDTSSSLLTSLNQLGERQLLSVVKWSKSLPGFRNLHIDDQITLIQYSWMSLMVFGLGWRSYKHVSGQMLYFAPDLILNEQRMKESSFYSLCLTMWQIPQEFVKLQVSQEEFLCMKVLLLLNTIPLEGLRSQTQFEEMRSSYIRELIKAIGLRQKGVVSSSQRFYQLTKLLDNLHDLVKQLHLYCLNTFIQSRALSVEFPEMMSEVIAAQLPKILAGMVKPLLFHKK
# Method in brief: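 Reporter assay, GripTite PR-UAS-bla HEK 293T cells: 16 hr exposure to DMSO-dissolved compounds at 37C, 5% CO2, in steroid-depleted (2% charcoal-stripped FBS) medium; beta-lactamase measured by FRET fluorescence.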
# [10] = qHTS assay to identify small molecule antagonists of the progesterone receptor (PR) signaling pathway - cell viability counter screen (AID 1346798); further: nearly all actives have a fitted effect of over 50% in size; further: potency means the concentration at half of the fitted maximal effect
# Method in brief: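 In the same plates used for the beta-lactamase readout, cell viability of compound- and R5020-treated PR-UAS-bla HEK293T cells (16 hr, 37C) was assessed by CellTiter-Glo luminescence.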
# [11] = qHTS assay to identify small molecule agonists of the progesterone receptor (PR) signaling pathway - cell viability counter screen (AID 1346799; calls by dose curve; further: nearly all actives have a fitted effect of over 45% in size; further: potency means the concentration at half of the fitted maximal effect)
# Method in brief: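 Multiplexed viability read: CellTiter-Glo luminescence, 30 min RT, following LiveBLAzer FRET measurement on PR-UAS-bla HEK293T cells exposed to compounds 16 hr.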
# [12] = qHTS assay to identify small molecule agonists of the TGF-beta/Smad signaling pathway - cell viability counter screen (AID 1346829); further: top concentration of the series differs between compounds; nearly all actives have a fitted effect of over 45% in size
# Method in brief: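 SBE-bla HEK 293T cells plated overnight, compound exposure 5 hr at 37 C. Viability read in the same wells by CellTiter-Glo luminescence after 30 min at room temperature, following the beta-lactamase read.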
# [13] = qHTS assay to identify small molecule agonists of the TGF-beta/Smad signaling pathway (AID 1346859; active means well fitted activation curve with a large enough effect in the signal ratio in the repeat runs, not every such curve was filed as active; the % refers to the signal ratio; further: series mostly up to about 77 µM)
# Method in brief: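 Screening used HEK 293T SBE-bla cells at 4,000/well. Test agents: 5 hr, 37 C. Detection: FRET substrate, 2 hr RT, then excitation 405 nm with emissions at 460 and 530 nm.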
# [14] = target: Thyrotropin-releasing hormone receptor (Homo sapiens) (UniProt P34981); assay: qHTS assay to identify small molecule antagonists of the thyrotropin-releasing hormone receptor (TRHR) signaling pathway (AID 1346877; active means well fitted inhibition curve with a large enough effect in the repeat runs, not every such curve was filed as active; further: series mostly up to about 51 µM)
# Chain of Thyrotropin-releasing hormone receptor (Homo sapiens) (P34981 whole entry, looked up): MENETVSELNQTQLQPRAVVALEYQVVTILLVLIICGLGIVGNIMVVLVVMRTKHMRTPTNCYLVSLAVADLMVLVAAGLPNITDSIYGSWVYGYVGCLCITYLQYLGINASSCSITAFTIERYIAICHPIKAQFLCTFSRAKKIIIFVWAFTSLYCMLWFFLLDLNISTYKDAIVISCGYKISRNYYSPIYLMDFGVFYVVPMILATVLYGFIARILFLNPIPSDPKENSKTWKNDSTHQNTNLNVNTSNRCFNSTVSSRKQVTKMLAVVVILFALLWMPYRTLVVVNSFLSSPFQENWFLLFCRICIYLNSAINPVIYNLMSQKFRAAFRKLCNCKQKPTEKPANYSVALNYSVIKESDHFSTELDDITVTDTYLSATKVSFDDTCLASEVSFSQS
# Method in brief: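 Intracellular calcium fluorescence, read kinetically every second over 3 min, reports TRH-evoked signalling in HEK293 cells carrying TRHR. Test compounds were added 5 min ahead of a 1 nM TRH challenge.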
# [15] = target: Thyrotropin-releasing hormone receptor (Homo sapiens) (UniProt P34981); assay: qHTS assay to identify small molecule agonists of the thyrotropin-releasing hormone receptor (TRHR) signaling pathway (AID 1346891; calls by dose curve; further: series mostly up to about 58 µM)
# Method in brief: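 Readout was intracellular calcium fluorescence in TRHR-Hek293 cells. Cells were incubated 18 h, dye-loaded 2 h at 37 °C, and treated with compound in agonist mode.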
# [16] = target: Estrogen receptor beta (Homo sapiens) (UniProt Q92731); assay: qHTS assay to identify small molecule antagonists of the estrogen receptor beta (ER-beta) signaling pathway (AID 1259378; active means well fitted inhibition curve with a large enough effect in the signal ratio in the repeat runs, not every such curve was filed as active; the % refers to the signal ratio; further: potency means the concentration at half of the fitted maximal effect)
# Chain of Estrogen receptor beta (Homo sapiens) (Q92731 whole entry, looked up): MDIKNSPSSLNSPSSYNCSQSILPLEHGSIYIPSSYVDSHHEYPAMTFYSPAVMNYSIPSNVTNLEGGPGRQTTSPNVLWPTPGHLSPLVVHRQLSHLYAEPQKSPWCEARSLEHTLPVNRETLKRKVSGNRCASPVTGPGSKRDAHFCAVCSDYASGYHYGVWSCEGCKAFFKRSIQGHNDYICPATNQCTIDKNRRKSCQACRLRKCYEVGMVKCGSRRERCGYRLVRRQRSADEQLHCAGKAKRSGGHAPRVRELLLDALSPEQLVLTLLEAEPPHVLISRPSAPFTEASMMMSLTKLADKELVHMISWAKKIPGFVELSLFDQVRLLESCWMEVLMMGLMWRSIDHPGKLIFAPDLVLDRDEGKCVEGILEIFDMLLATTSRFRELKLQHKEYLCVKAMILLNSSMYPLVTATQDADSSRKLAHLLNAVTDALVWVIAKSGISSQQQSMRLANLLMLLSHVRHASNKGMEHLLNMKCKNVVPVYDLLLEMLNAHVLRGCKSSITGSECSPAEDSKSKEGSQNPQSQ
# Method in brief: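 ER-beta-UAS-bla HEK293T cells in 2% charcoal-stripped FBS medium treated with compound plus 1nM final 17-beta-estradiol for 16 hr at 37C. Beta-lactamase reporter read by FRET substrate fluorescence after 2 hours at room temperature.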
# [17] = qHTS assay to identify small molecule antagonists of the TGF-beta/Smad signaling pathway - cell viability counter screen (AID 1346824); further: nearly all actives have a fitted effect of over 50% in size
# Method in brief: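 SBE-bla HEK 293T cells, incubated overnight, then compound plus 0.25 ng/mL TGF-beta1 (stock added) for 5 hr at 37 C. Viability was read in the same wells by CellTiter-Glo luminescence after 30 min at room temperature.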
# [18] = Human pregnane X receptor (PXR) small molecule agonists, qHTS cell viability counter screen (AID 1346977); further: nearly all actives have a fitted effect of over 50% in size; further: potency means the concentration at half of the fitted maximal effect
# Method in brief: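 In each well, the PXR reporter HepG2 line was checked for viability: CellTiter-Fluor reagent added 23hr post-dosing, fluorescence read after 1hr incubation at 37C.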
# [19] = target: Progesterone receptor (Homo sapiens) (UniProt P06401); assay: qHTS assay to identify small molecule antagonists of the progesterone receptor (PR) signaling pathway (AID 1346795; active means well fitted inhibition curve with a large enough effect in the signal ratio in the repeat runs, not every such curve was filed as active; the % refers to the signal ratio; further: potency means the concentration at half of the fitted maximal effect)
# Method in brief: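 Stimulus R5020 at 1 nM final; cells HEK293T PR-UAS-bla; medium with 2% charcoal-stripped FBS; compound exposure 16 hr at 37C, 5% CO2; detection by FRET beta-lactamase substrate, 2 hr, room temperature.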
SMILES,Potency [1],Potency [2],Potency [3],Potency [4],Potency [5],outcome [6],Potency [7],Potency [8],Potency [9],Potency [10],Potency [11],Potency [12],outcome [13],Potency [14],Potency [15],Potency [16],Potency [17],Potency [18],Potency [19]
CNC(C)Cc1ccc2c(c1)OCO2 (stereo not drawn),inactive,inactive,inactive,inactive,inactive,inactive,inactive,inactive,inactive,66.9 µM (active),inactive,inactive,inactive,inactive,inactive,,,,
Oc1ccc(C(=C(Cl)Cl)c2ccc(O)cc2)cc1,inactive,68.5 µM (active),,68.5 µM (active),1.93 µM (active),inactive,inactive,,,,,inactive,inactive,,,3.43 µM (active),inactive,,
O=C(Cl)c1ccc(Cl)cc1,inactive,inactive,inactive,inactive,inactive,,inactive,inactive,inactive,inactive,inactive,inactive,inactive,,,,,inactive,
Cc1cc(N=Nc2ccccc2C)ccc1N,30.6 µM (active) and 34.4 µM (active),27.3 µM (active),inactive,54.5 µM (active),,inactive,,27.3 µM (active),inactive,inactive,,inactive,inactive,inactive,inactive,19.3 µM (active),inactive,4.47 µM (active) and 6.86 µM (active),
CCC(C)(C)C(=O)OC1=C(c2ccc(Cl)cc2Cl)C(=O)OC12CCCCC2,inactive,inactive,inactive,inactive,inactive,inactive,inactive,,inactive,,inactive,,inactive,inactive,inactive,,inactive,inactive,inactive
Cc1ccc(OP(=O)(Oc2ccccc2)Oc2ccccc2)cc1,inactive,31.1 µM (active),inactive,,inactive,,inactive,inactive,inactive,inactive,inactive,inactive,inactive,inactive,inactive,24.7 µM (active),inactive,inactive,15.6 µM (active)
CS(=O)(=O)c1ccc(C(=O)C2C(=O)CCCC2=O)c([N+](=O)[O-])c1,inactive,,,,inactive,,inactive,,,,,inactive,,,inactive,inactive,inactive,inactive,
CCOC(=O)c1ccccc1S(=O)(=O)NC(=O)Nc1nc(Cl)cc(OC)n1,inactive,inactive,inactive,inactive,inactive,inactive,inactive,inactive,inactive,inactive,,inactive,inactive,,,,inactive,inactive,
NC(=O)c1ccc(N)nc1,inactive,48.6 µM (active),inactive,,inactive,,,inactive,inactive,17.2 µM (active),21.7 µM (active),inactive,inactive,inactive,inactive,inactive,inactive,inactive,
CC(C)(C)OO,inactive,inactive,inactive,inactive,,inactive,inactive,inactive,inactive,inactive,inactive,inactive,inactive,inactive,inactive,inactive,inactive,inactive,inactive
O=C(NC(=O)c1c(F)cccc1F)Nc1cc(Cl)c(OC(F)(F)C(F)F)c(Cl)c1,inactive,,inactive,inactive,inactive,,inactive,inactive,inactive,inactive,,inactive,inactive,inactive,inactive,inactive,inactive,inactive,inactive
COc1ccc([N+](=O)[O-])cc1O,inactive,inactive,inactive,inactive,inactive,,inactive,,inactive,,inactive,inactive,inactive,inactive,inactive,,inactive,inactive,inactive
CC(=O)c1ccc(-c2ccccc2)cc1,inactive,inactive,inactive,inactive,inactive,inactive,inactive,inactive,inactive,inactive,inactive,inactive,inactive,,,,inactive,inactive,
C[C@H]1O[C@@H](O[C@H]2[C@@H](O)C[C@H](O[C@H]3[C@@H](O)C[C@H](O[C@H]4CC[C@@]5(C)[C@H](CC[C@@H]6[C@@H]5CC[C@]5(C)[C@@H](C7=CC(=O)OC7)CC[C@]65O)C4)O[C@@H]3C)O[C@@H]2C)C[C@H](O)[C@@H]1O,inactive,43.5 nM (active) and 47.3 nM (active),inactive and 237 nM (active),30.8 nM (active) and 42.2 nM (active),inactive,inactive,,inactive,inactive,38.8 nM (active) and 94.4 nM (active),77.4 nM (active) and 237 nM (active),,,inactive,inactive,,,,
